# The source made the active and inactive calls.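 How the source made its calls: active means valid curve fit with half-effect dose at most 10 µM and total binding change across doses of 30 points or more; inactive means the rest.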
# Tested on: Rac wt
# Assay: small GTPase nucleotide-binding inhibition, multiplex panel – biochemical, round 1 SAR, Mg buffer, multiplex flow cytometry, selectivity assay for Cdc42 probe extension project, SAR follow-up (AID 588477)
# Details: GST-GTPase beads, Bodipy-GTP binding; series mostly up to 100 µM
row,Compound,outcome
1,NS(=O)(=O)c1ccc(N2N=C(c3ccccc3)CC2c2ccccc2)cc1 (stereo not drawn),inactive
2,O=C(C#Cc1ccccc1)c1cccc([N+](=O)[O-])c1,inactive
3,COc1ccc(C2CC(c3ccccc3)=NN2c2ccc(S(N)(=O)=O)cc2)cc1 (stereo not drawn),inactive
